Inhibition data for 85 molecules are collected here from PubChem BioAssay AID588493 (Sanford-Burnham Center for Chemical Genomics, 2011).

“And” between values parts separate entries of the source, which are not always exact repeats. Equal entries are not always repeated. Out of some 360,000 compounds screened, about 2,100 (0.58%) were called active. Shown is part of a subset that was picked to be rich in actives. A number with no mark means an inactive call.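 How the source made its calls: active means inhibition at 20 µM, scaled to each plate's controls, above about 33% (limit read from the data); inactive means the rest.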

26S proteasome non-ATPase regulatory subunit 14 (Homo sapiens), sequence (O00487 whole entry, looked up): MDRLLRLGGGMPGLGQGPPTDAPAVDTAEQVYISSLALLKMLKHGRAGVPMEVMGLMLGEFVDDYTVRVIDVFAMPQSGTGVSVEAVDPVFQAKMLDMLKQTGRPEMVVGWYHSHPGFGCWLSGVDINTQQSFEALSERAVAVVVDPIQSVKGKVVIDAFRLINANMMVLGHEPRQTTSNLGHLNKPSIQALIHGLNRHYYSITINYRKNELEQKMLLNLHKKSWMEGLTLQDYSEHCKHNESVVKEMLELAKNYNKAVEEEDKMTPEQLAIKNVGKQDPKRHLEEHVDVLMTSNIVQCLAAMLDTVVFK

The assay has as its target 26S proteasome non-ATPase regulatory subunit 14 (Homo sapiens) (UniProt O00487). Put plainly: inhibition of 26S proteasome subunit Rpn11 – biochemical, fluorescence polarization, uHTS, primary screen (AID 588493). The conditions noted are these: human 26S proteasome, Ub4-pepOG fluorescence polarization; at 20 µM; stronger effect = higher value; 20S core pre-blocked with epoxomicin.
With `Cc1nc2ccc(C(=O)N3CCSCC3)cc2s1`, the inhibition was 93.1% (active). For `CCCCNC(=O)C(C)N(CCN(C)C)C(=O)CCCN1C(=O)NC(c2ccc(Cl)cc2)C(C(=O)OCc2ccccc2)=C1C` (stereo not given), the inhibition was -1.7%. The result for `CCCC[C@H]1COCCS(=O)(=O)N1Cc1cccc(Cl)c1` reads 7.9%; that for `CC(C)c1ccc(C=NNc2ccc([N+](=O)[O-])cn2)cc1`, 3.1%. The result for `CN(C)CCOC1c2ccccc2-c2ccccc21` reads 95.3% (active); that for `CCCCCCCCc1c(O)nc(-n2[nH]c(C)c(CCO)c2=O)[nH]c1=O`, 11.1%; that for `COc1cccc(NC(=O)C2(C)CCN2C(=O)CCC2CCCC2)c1` (stereo not given), -22.2%.

As for `CC(C)S(=O)(=O)c1csc(NC(=O)Nc2ccc(Cl)cc2)c1Cl`, the inhibition was 1.6%. The value for `COC(=O)CCSc1cc([N+](=O)[O-])cc2c1c(C1OCCS1)nn2-c1ccccc1` (stereo not given) was 14%; that for `COC(=O)c1ccc(OCC(=O)NC(C)(C)C)cc1` was 62.8% (active); that for `S=C(NCCCc1ccccc1)Nc1ccc(Br)cc1` was 1%. The result for `Cc1nc2nc(COc3ccccc3)[nH]n2c(=O)c1C` reads 3.7%; that for `Cc1cc(C)c2c(=O)[nH]c(SCC(=O)Nc3ccc(Br)cc3)nc2n1`, 2.1%. `COc1cc(CN(C)Cc2nc3cc(C(F)(F)F)ccc3c(=O)[nH]2)ccc1OC(F)F`: the inhibition is 5%.

Regarding `COC(=O)c1c(NC(=O)CCN2CCOCC2)sc2c1CCCC2`, the inhibition is 6.6%. Regarding `O=C(COC(=O)c1n[nH]c2ccccc12)Nc1ccccc1Br`, the inhibition was 0.1%.

As for `COc1ccc(NC(=O)CN(C)C(=O)c2cc(C)oc2C)cc1`, the inhibition is -18.9%. The value for `Cc1nc2ccc(NC(=O)C3CCCCC3)cc2s1` was -1.1%. The result for `CN=c1scc(-c2cc(OC)ccc2OC)n1/N=C/c1c(C)[nH]c2ccccc12` reads 56.4% (active); that for `N#C/C=C1\Sc2ccccc2C(=O)N1CC(=O)N1CCN(S(=O)(=O)c2ccccc2)CC1`, 5.4%. Take `CCN(CC)S(=O)(=O)c1ccc2nc(CSc3nnnn3-c3ccc(O)cc3)[nH]c2c1`: the inhibition is 0.9%. Turning to `C=CCn1c(=S)[nH]c2scc(-c3ccco3)c2c1=O`, the inhibition was 48.1% (active). The value for `CS(=O)(=O)c1ccc(C(=O)OCC(=O)NNC(=O)COc2ccc(Cl)cc2)cc1` was 22.5%. The result for `Cc1cccc(OCCC(=O)Nc2cc(S(=O)(=O)N3CCCCC3)ccc2N2CCOCC2)c1` reads 2%; that for `O=C(Nc1ccc(-c2nnc(-c3ccccc3)o2)cc1)C1CCCO1` (stereo not given), -0.7%; that for `CC(=O)c1sc(N)nc1C`, -7.7% and -13.1%. The result for `O=C(COc1cccc(F)c1)Oc1ccc(C(=O)c2ccccc2)cc1` reads 43% (active); that for `O=C(c1ccc2c(c1)N(Cc1ccc(F)cc1)C(=O)CS2)N1CCOCC1`, 1.1%.

With `O=[N+]([O-])c1ccccc1Nc1ccc(O)cc1`, the inhibition was 0.3%. The value for `CC(=O)c1sc(NC(=O)C2=NN(c3ccccc3)C(=O)CC2)nc1C` was 1.1%; that for `COc1ccc(C(CC(=O)Nc2ccc(C)cc2)NC(=O)C(F)(F)F)cc1` (stereo not given) was -7.5%; that for `CCC(C)Cn1c(O)cc2nn(-c3nc4ccccc4s3)c(=O)c-2c1C` (stereo not given) was 95.3% (active).

`O=C(O)CCCCOn1ccnc1`: the inhibition was -5.3%. The value for `OC(c1ccc(Cl)cc1)c1ncc(-c2ccc(Cl)cc2)[nH]1` (stereo not given) was -5.5%; that for `O=C(COC(=O)COc1cccc(F)c1)NCC1CCCCC1` was -7.3%. Regarding `C#CCNc1nc(C(C)C)nc2c1nnn2Cc1ccccc1F`, the inhibition was -3.7%. The result for `CC(C)(C)c1ccc(C(=O)NCc2ccco2)cc1` reads 0.7%; that for `Cc1c(NC(=O)CSc2cccc3cccnc23)c(=O)n(-c2ccccc2)n1C`, 48.6% (active); that for `CN(C)CCn1c2c(c(SCC(=O)Nc3ccccc3C(F)(F)F)nc1=O)CCCC2`, -0.6%. As to `CC1CCC2(CC1)NC(=O)N(CC(=O)NCc1ccco1)C2=O` (stereo not given), the inhibition was 7.9%. For the molecule `CCN(c1ccccc1)S(=O)(=O)c1cc2c(cc1C)n(C)c(=O)c(=O)n2C`, the inhibition is -1.8%. The result for `CN(C)c1ccc(-n2cccc2/C=C2/SC(=Nc3ccc(F)cc3)NC2=O)cc1` reads 44% (active); that for `N#Cc1cccc(NC(=O)COC(=O)c2ccccc2C(=O)c2ccc(Cl)c([N+](=O)[O-])c2)c1`, -2.3%. The value for `CCC(=O)N1CCC(C(N)=O)(N2CCCCC2)CC1` was -4.7%; that for `CCCCC(C(=O)NC(C)(C)C)N(Cc1ccccc1)C(=O)c1snc(C(N)=O)c1N` (stereo not given) was -1.4%; that for `COC(=O)c1cccc(NS(C)(=O)=O)c1` was -3.1%.

For the molecule `Cn1cnnc1SCC(=O)Nc1ccc(N2CCOCC2)cc1`, the inhibition was 7.5%. With `COc1ccc(CNC(=O)c2nnn(CC(=O)Nc3cc(C)cc(C)c3)c2N)cc1`, the inhibition is 58.1% (active). The value for `O=C1C=C(c2cccc(Cl)c2O)C[C@@H](c2ccc(F)cc2)C1` was -0.6%; that for `Cc1ccc(Cc2c(-c3ccco3)nc3ccc(Cl)cn23)cc1` was 18.2%; that for `CC1(C)C(C=C(Cl)Cl)C1C(=O)N(Cc1ccc(Cl)cc1)C1CCS(=O)(=O)C1` (stereo not given) was -6.8%. `O=C(CCS(=O)(=O)c1cccc2nonc12)NCCc1ccccc1Cl`: the inhibition was 179% (active).

With `CSc1ccccc1NC(=O)C(C)N1C(=O)c2ccccc2S1(=O)=O` (stereo not given), the inhibition is -7.1%. Regarding `CCc1ccc2[nH]c(=O)c(Cc3ccccc3)c(O)c2c1`, the inhibition was -4.6%.

As to `CCOC(=O)c1cc(-c2sc(NC(=O)c3ccccc3)nc2C)n(Cc2ccccc2)n1`, the inhibition is 5.8%. The result for `N#CC(C(=O)c1ccc(S(=O)(=O)N2CCCCCC2)cc1)c1nc2ccccc2[nH]1` (stereo not given) reads 13.9%; that for `Cc1cc(OCCOc2cccc3cccnc23)c(C)cc1Cl`, -1.8%; that for `COc1cccc(/C=C(/CC(=O)Nc2ccc(N3CCOCC3)cc2)c2nc3ccccc3s2)c1`, 41.7% (active). For the molecule `C=CCn1c(SCC(=O)NC(=O)Cc2ccccc2)nc2ccccc2c1=O`, the inhibition is 0.5%. The result for `O=C(NCc1ccccn1)C1CCN(S(=O)(=O)c2ccc(Br)cc2)CC1` reads -11.1%; that for `CC(C)CC1C(=O)N(Cc2cn(Cc3ccco3)nn2)CCS(=O)(=O)N1Cc1ccc(-c2ccc(Cl)c(Cl)c2)cc1` (stereo not given), 59.9% (active); that for `Cc1nnc(SC(C)C(=O)c2c[nH]c3ccccc23)n1C1CC1` (stereo not given), -0.9%. For `Cc1cccc(NS(=O)(=O)c2ccc([N+](=O)[O-])cc2)n1`, the inhibition was -2.6%. In the case of `COc1ccc(CN2[C@@H](CC(=O)O)c3cc(F)ccc3S2(=O)=O)cc1`, the inhibition is -5.9%. The result for `COc1ccccc1-c1n[nH]c2c1[C@H](C)CC[C@H]2C(C)C` reads 0.4%; that for `CC(=O)N1CCN(Cc2cc(=O)oc3cc(C)ccc23)CC1`, 9.9%; that for `Cc1c(NC(=O)CSc2nnnn2-c2ccc(C(=O)O)cc2)c(=O)n(-c2ccccc2)n1C`, -4.2%.

Consider `CCN(CC)C(=O)CSc1nc2ccccc2n1CC(=O)N1CCN(c2ccccc2OC)CC1`, for which the inhibition was 34.8% (active). On to `Cc1cc(C)c2cc(CN(Cc3cccs3)Cc3nnnn3CC3CCCO3)c(=O)[nH]c2c1` (stereo not given), for which the inhibition was -19.3%. For the molecule `CCOC(=O)N1CCC(NC(=O)C(NS(=O)(=O)c2ccc3c(c2)CCN3C(=O)CC)C(C)C)CC1` (stereo not given), the inhibition is 46.5% (active). For the molecule `CCNCc1cc2cc(C)ccc2[nH]c1=O`, the inhibition is 82.8% (active). Take `COc1ccc(NC(=O)c2cn(-c3ccccc3)nc2SC)cc1`: the inhibition was 4.3%.

On to `Cc1ccc(C(=O)NCC(=O)OCc2nnc(-c3ccccc3)o2)cc1`, for which the inhibition is 3%. The result for `CCOC(=O)C1(CC2CCCCO2)CCN(Cc2nc(-c3cccs3)oc2C)CC1` (stereo not given) reads 4%; that for `CCN(CC(=O)NCc1cccs1)S(=O)(=O)c1ccc(NC(C)=O)cc1`, -1.7%. On to `COc1cc(/C=C2/SC(=S)N(Cc3ccccc3)C2=O)cc(OC)c1O`, for which the inhibition is 49.6% (active).

In the case of `Cc1ccc(Nc2nnc(SC(C)C(=O)NC3CC3)s2)cc1` (stereo not given), the inhibition was 4.1%. Consider `O=C(CNC(=O)c1ccc(Cl)cc1Cl)NCC(=O)Nc1ccccc1N1CCOCC1`, for which the inhibition was -2.4%. For the molecule `Cc1c(NC(=O)CSc2nnc(-c3cccnc3)n2N)c(=O)n(-c2ccccc2)n1C`, the inhibition was 0%. In the case of `COCCCN1C(=O)c2ccc(C(=O)OCC(=O)NCc3ccccc3OC)cc2C1=O`, the inhibition was 3.9%.

As to `CN(C(=O)c1c(Cl)cnn1C)C12CC3CC(CC(C3)C1)C2`, the inhibition is 0.7%. As to `O=C1NC(=O)C2C1C(c1ccc([N+](=O)[O-])cc1)=NN2Cc1ccccc1` (stereo not given), the inhibition was 50.8% (active). Regarding `CC(=O)c1ccc(NC(=S)N(Cc2ccccc2)C(C)C2CC2)cc1` (stereo not given), the inhibition was 8.8%. The value for `CCOC(=O)CN(C(=O)COc1nc(C)cc(C)c1C#N)c1ccc(Cl)cc1` was 1.3%.

As to `Cc1ccccc1CSCC(=O)NC(=O)NC(C)(C)C`, the inhibition was 4.3%.
